# Data: PubChem BioAssay (NCI)
# This is part of a sample that, as a whole, favours compounds with a hit. Of some 79,000 tested, about 15% had one in any assay. Unmarked numbers belong to inactive results. Cut-off read from the data, not from the text of the source: active = growth inhibition above about 70%; inactive = the rest.
# Test: NCI Yeast Anticancer Drug Screen. Data for the cln2 rad14 strain (AID 165);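 note: 0% = growth equal to vehicle treated cultures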
# Settings: S. cerevisiae cln2 rad14 strain, at 50.0 µM, hits give high values
# Summary of the method: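 Readout is yeast growth inhibition versus vehicle-treated controls, using a strain with cln2 and rad14 alterations exposed to compound.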
row,Compound,growth inhibition
1,COc1cccc(C2=NC(C(C)C)CO2)c1OC (stereo not given),19.9%
2,CC(N)CCN (stereo not given),10.8%
3,NNC(=O)c1c[nH]c2ccccc2c1=O,-20.6%
4,CCOC(=O)C(Cc1c[nH]c2ccccc12)NC(C)=O (stereo not given),-9.9%
5,COc1ccc(C2c3cc4c(cc3OC(N3CCOCC3)C2C)OCO4)cc1 (stereo not given),-3.95%
6,COC(C)CC(=O)O (stereo not given),-24.5%
7,O=C(c1ccc(Cl)c(Cl)c1)n1c2ccccc2c2ccccc21,3.8%
8,CCOC(=O)NC(=S)Nc1cn(C)cc1[N+](=O)[O-],1.9%
9,O=C(O)c1c(Br)c(Br)c(Br)c(Br)c1C(=O)Nc1ccc(Cl)c(Cl)c1,-11.1%
10,CN(C(=O)CCC1OCCO1)c1cc([N+](=O)[O-])ccc1OCc1ccccc1,9.8%
11,OC(CN1CCc2ccccc2C1)c1ccccc1 (stereo not given),27%
12,OC(CNc1ccc(Cl)cc1)CN1CCOCC1 (stereo not given),-1.05%
13,O=C1CSC2=NC3=C(COC/C3=C\c3ccc(F)cc3)C(c3ccc(F)cc3)N12 (stereo not given),21.2%
14,CC(CCC(=O)CS(C)=O)C1CCC2C3CCC4CCCCC4(C)C3CCC12C (stereo not given),11.6%
15,O=C(C(c1ccccc1)C(F)(F)F)N1CCCC1 (stereo not given),-13.3%
16,CN(N)c1cnn(-c2ccccc2)c(=O)c1Cl,19.4%
17,C=CCCCCCCCCC(=O)N1CCN(C)CC1,16.6%
18,CC(=O)Nc1cccnc1,-21.1%
19,C[C@@H]1C(=O)OCC2=C3C[C@@H](CC[C@@]3(C)C=CC2=O)[C@H](C)C(=O)OCC2=C3C[C@H]1CC[C@@]3(C)C=CC2=O,15.7%
20,NC(=O)c1cn[nH]c1N,-29.6%

row,Compound,growth inhibition
1,Cc1ccccc1S(=O)(=O)NSc1ccccc1[N+](=O)[O-],1.85%
2,O=C(O)c1ccc2sc3ccccc3c(=O)c2c1,-21.2%
3,O=c1[nH]cc(C(F)(C(F)(F)F)C(F)(F)F)c(=O)[nH]1,-4.25%
4,CC(=O)Nc1ccc(C(=O)NN2C(=O)C(Cl)C2c2ccccc2O)cc1 (stereo not given),0.15%
5,S=C(Nc1ccccc1)c1ccccc1,-29.3%
6,CCCCNS(=O)(=O)CCCC,-29.6%
7,OC1=CC(=S)NC2CCCCC12 (stereo not given),35.9%
8,CCC(=O)/C=C/C1=C(C)CCCC1(C)C,-5.8%
9,C=C1C(=O)OC2C1CCC(C)=C1C(=O)C=C(C)C12 (stereo not given),13.2%
10,CCCCCCCCCCCCCCCCCC(=O)N/N=C/c1ccccc1,2.95%
11,O=C(O)c1ccc(C2COc3ccc(Cl)cc3C2)cc1 (stereo not given),4.7%
12,CC(C)Oc1ccc(CCOC(=O)Nc2cccc3ccccc23)cc1,6.65%
13,O=[N+]([O-])c1ccc(-c2nc3ccncc3[nH]2)cc1,-21.6%
14,CCOC(=O)C(Cc1ccccc1Cl)(Cc1ccccc1Cl)c1ccccc1,-79.5%
15,CCCCN(CCCC)CC(O)c1cc(-c2ccc(Cl)cc2)nc2c(Cl)cc(Cl)cc12 (stereo not given),18.1%
16,CCCC(O)CNCc1ccc2ncccc2c1 (stereo not given),-66.8%
17,O=S(=O)(Oc1ccc(Cl)cc1)c1cccc(S(=O)(=O)Oc2ccc(Cl)cc2)c1,-5.55%
18,COP(=O)(OC)C1c2cc(Cl)ccc2-c2c(Cl)cc(Cl)cc21 (stereo not given),49.5%
19,CC(=O)Oc1ccc(-c2ccccc2)cc1,3.1%
20,NNC(=O)C1=NN(c2ccccc2)C(=O)C1,-12.9%

# Test: NCI Yeast Anticancer Drug Screen. Data for the bub3 strain (AID 167)
# Settings: S. cerevisiae bub3 mutant strain, at 50.0 µM, hits give high values
# Summary of the method: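 Screening used yeast with an engineered genetic alteration affecting cell cycle control. Compound-exposed cultures were compared with vehicle cultures, and reduced growth was taken as inhibition.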
row,Compound,growth inhibition
1,COc1cccc(C2=NC(C(C)C)CO2)c1OC (stereo not given),-8.35%
2,CC(N)CCN (stereo not given),12.1%
3,NNC(=O)c1c[nH]c2ccccc2c1=O,5.1%
4,CCOC(=O)C(Cc1c[nH]c2ccccc12)NC(C)=O (stereo not given),41.9%
5,COc1ccc(C2c3cc4c(cc3OC(N3CCOCC3)C2C)OCO4)cc1 (stereo not given),-32.9%
6,COC(C)CC(=O)O (stereo not given),-13.2%
7,O=C(c1ccc(Cl)c(Cl)c1)n1c2ccccc2c2ccccc21,-4.1%
8,CCOC(=O)NC(=S)Nc1cn(C)cc1[N+](=O)[O-],3.65%
9,O=C(O)c1c(Br)c(Br)c(Br)c(Br)c1C(=O)Nc1ccc(Cl)c(Cl)c1,0%
10,CN(C(=O)CCC1OCCO1)c1cc([N+](=O)[O-])ccc1OCc1ccccc1,2%
11,OC(CN1CCc2ccccc2C1)c1ccccc1 (stereo not given),39.4%
12,OC(CNc1ccc(Cl)cc1)CN1CCOCC1 (stereo not given),-3.7%
13,O=C1CSC2=NC3=C(COC/C3=C\c3ccc(F)cc3)C(c3ccc(F)cc3)N12 (stereo not given),30.1%
14,CC(CCC(=O)CS(C)=O)C1CCC2C3CCC4CCCCC4(C)C3CCC12C (stereo not given),-4%
15,O=C(C(c1ccccc1)C(F)(F)F)N1CCCC1 (stereo not given),13.8%
16,CN(N)c1cnn(-c2ccccc2)c(=O)c1Cl,21.4%
17,C=CCCCCCCCCC(=O)N1CCN(C)CC1,-5.25%
18,CC(=O)Nc1cccnc1,-19.9%
19,C[C@@H]1C(=O)OCC2=C3C[C@@H](CC[C@@]3(C)C=CC2=O)[C@H](C)C(=O)OCC2=C3C[C@H]1CC[C@@]3(C)C=CC2=O,1.7%
20,NC(=O)c1cn[nH]c1N,-3.4%

row,Compound,growth inhibition
1,Cc1ccccc1S(=O)(=O)NSc1ccccc1[N+](=O)[O-],-12.8%
2,O=C(O)c1ccc2sc3ccccc3c(=O)c2c1,21.7%
3,O=c1[nH]cc(C(F)(C(F)(F)F)C(F)(F)F)c(=O)[nH]1,-25.3%
4,CC(=O)Nc1ccc(C(=O)NN2C(=O)C(Cl)C2c2ccccc2O)cc1 (stereo not given),-38.1%
5,S=C(Nc1ccccc1)c1ccccc1,-5.1%
6,CCCCNS(=O)(=O)CCCC,6.15%
7,OC1=CC(=S)NC2CCCCC12 (stereo not given),29.4%
8,CCC(=O)/C=C/C1=C(C)CCCC1(C)C,5.8%
9,C=C1C(=O)OC2C1CCC(C)=C1C(=O)C=C(C)C12 (stereo not given),-13.9%
10,CCCCCCCCCCCCCCCCCC(=O)N/N=C/c1ccccc1,-1.5%
11,O=C(O)c1ccc(C2COc3ccc(Cl)cc3C2)cc1 (stereo not given),-19.2%
12,CC(C)Oc1ccc(CCOC(=O)Nc2cccc3ccccc23)cc1,3.8%
13,O=[N+]([O-])c1ccc(-c2nc3ccncc3[nH]2)cc1,-6.85%
14,CCOC(=O)C(Cc1ccccc1Cl)(Cc1ccccc1Cl)c1ccccc1,-4.95%
15,CCCCN(CCCC)CC(O)c1cc(-c2ccc(Cl)cc2)nc2c(Cl)cc(Cl)cc12 (stereo not given),0.45%
16,CCCC(O)CNCc1ccc2ncccc2c1 (stereo not given),-4.35%
17,O=S(=O)(Oc1ccc(Cl)cc1)c1cccc(S(=O)(=O)Oc2ccc(Cl)cc2)c1,5.5%
18,COP(=O)(OC)C1c2cc(Cl)ccc2-c2c(Cl)cc(Cl)cc21 (stereo not given),32.6%
19,CC(=O)Oc1ccc(-c2ccccc2)cc1,18%
20,NNC(=O)C1=NN(c2ccccc2)C(=O)C1,36.8%
